{"source": "PubChem BioAssay (NCI)", "note": "About 79,000 compounds went through this panel and 15% of them were active in at least one assay; those are over-represented in the sample as a whole. Active and inactive are the calls of the source. No stated cut-off is given here; in the data, active means growth inhibition above about 70%; inactive means the rest.", "data": [{"assay": "NCI Yeast Anticancer Drug Screen. Data for the bub3 strain (AID 167)", "settings": "S. cerevisiae bub3 mutant strain, at 50.0 µM, stronger effect = higher value", "summary_of_the_method": "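Screening used yeast with an engineered genetic alteration affecting cell cycle control. Compound-exposed cultures were compared with vehicle cultures, and reduced growth was taken as inhibition.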", "values": [{"smiles": "N#Cc1nc(CC(=O)c2ccncc2)c(CC(=O)c2ccncc2)nc1C#N", "growth inhibition": "-10.9% (inactive)"}, {"smiles": "COc1cnc(NS(=O)(=O)c2ccc(N)cc2)nc1", "growth inhibition": "-10% (inactive)"}, {"smiles": "CC(=O)NNC(=S)N/C=C(\\C#N)C(=O)c1ccc2ccccc2c1", "growth inhibition": "-25.5% (inactive)"}, {"smiles": "Cc1cc(C)c(C#[N+][O-])c(C)c1C#[N+][O-]", "growth inhibition": "-1.1% (inactive)"}, {"smiles": "CN1CCc2[nH]nc(-c3n[nH]c4c3CN(C)CC4)c2C1", "growth inhibition": "-8.6% (inactive)"}, {"smiles": "O=c1c(-c2ccccc2)c2oc(c1-c1ccccc1)CS(=O)(=O)CCC2", "growth inhibition": "8.15% (inactive)"}, {"smiles": "CCOC(=O)C1CSCN1C(C)=O", "note": "(centres undefined)", "growth inhibition": "-11.8% (inactive)"}, {"smiles": "CC(=O)Nc1ccc(/C=C2\\N=C(c3ccccc3)OC2=O)cc1", "growth inhibition": "-10.9% (inactive)"}, {"smiles": "O=C1CC2CCCCC2=C1O", "note": "(centres undefined)", "growth inhibition": "-3.1% (inactive)"}, {"smiles": "CN1C(=O)OC2C3NC(=O)OC3C(O)C(O)C21", "note": "(centres undefined)", "growth inhibition": "-6.15% (inactive)"}, {"smiles": "CCOC(=O)c1cc(C)nc(Cl)c1[N+](=O)[O-]", "growth inhibition": "-3.45% (inactive)"}, {"smiles": "COc1ccc2nc3cc(Cl)ccc3c(NCCC3CCCN4CCCCC34)c2c1", "note": "(centres undefined)", "growth inhibition": "12.4% (inactive)"}, {"smiles": "CC1(C)OC(=C(C#N)C#N)C(C#N)=C1/C=C/c1ccncc1", "growth inhibition": "31.5% (inactive)"}, {"smiles": "Cc1ccc([N+](=O)[O-])cc1N=C=O", "growth inhibition": "-32.8% (inactive)"}, {"smiles": "Cc1ccc(S(=O)(=O)NNC(=O)c2cc(C(=O)NNS(=O)(=O)c3ccc(C)cc3)c(C)nc2C)cc1", "growth inhibition": "8.3% (inactive)"}, {"smiles": "COC(=O)CNC(=O)Nc1cc(N2C(=O)ON3C2C(C)(C)N(O)C3(C)C)ccc1C", "note": "(centres undefined)", "growth inhibition": "15.2% (inactive)"}, {"smiles": "CCN(CC)CCCCCCCNc1nccc2ccccc12", "growth inhibition": "12.8% (inactive)"}, {"smiles": "CCCc1c(O)c(=O)c2c(OC)cc(OC)c3c4c(OC)cc(OC)c5c(=O)c(O)c(CCC)c(c1c23)c54", "growth inhibition": "75.8% (active)"}, {"smiles": "O=C(O)CCSC1=NCCN1", "growth inhibition": "-42.9% (inactive)"}, {"smiles": "Cc1ccc(C(=O)C2CC2c2ccccc2)cc1", "note": "(centres undefined)", "growth inhibition": "-0.95% (inactive)"}, {"smiles": "O=C(O)C1[N-]CCNC1C(=O)O.[O]=[V][OH]", "note": "(centres undefined)", "growth inhibition": "-2.25% (inactive)"}, {"smiles": "CC(O)(c1ccc(OCCC[N+](C)(C)C)cc1)C(C)(O)c1ccc(OCCC[N+](C)(C)C)cc1", "note": "(centres undefined)", "growth inhibition": "-16.9% (inactive)"}, {"smiles": "C=C(Br)CN(C(C)=O)C1CCCCC1", "growth inhibition": "15% (inactive)"}, {"smiles": "CCOC(=O)CCOc1ccccc1", "growth inhibition": "-0.85% (inactive)"}, {"smiles": "O=c1ccnc2c1ccc1[nH]cccc12", "growth inhibition": "8.6% (inactive)"}, {"smiles": "Cc1nc(N(CCO)CCO)c2sc(=S)n(-c3ccccc3)c2n1", "growth inhibition": "-14.2% (inactive)"}, {"smiles": "OC1c2ccccc2-c2ccc(N(Cc3ccccc3)Cc3ccccc3)cc21", "note": "(centres undefined)", "growth inhibition": "-9% (inactive)"}, {"smiles": "CCCCCCCCCCCCC(F)C(=O)OCC1OC(n2cc(C)c(=O)[nH]c2=O)CC1N=[N+]=[N-]", "note": "(centres undefined)", "growth inhibition": "10.7% (inactive)"}, {"smiles": "Cn1c(=O)c2[nH]c(CCNC(=O)c3ccccc3)nc2n(C)c1=O", "growth inhibition": "-40.8% (inactive)"}, {"smiles": "O=S1(=O)c2ccccc2N(O)C2=NCCN21", "growth inhibition": "-30.9% (inactive)"}, {"smiles": "O=C(O)CC(NC(=O)CP(=O)(O)O)C(=O)O", "note": "(centres undefined)", "growth inhibition": "-8.5% (inactive)"}, {"smiles": "COc1cc([N+](=O)[O-])c(OC)cc1N", "growth inhibition": "-27.4% (inactive)"}, {"smiles": "C#CC1(NC(=O)c2ccccc2C(=O)Nc2cccc(C(F)(F)F)c2)CCCCC1", "growth inhibition": "-20.1% (inactive)"}, {"smiles": "CC1CCCCN1CCCO", "note": "(centres undefined)", "growth inhibition": "-14.6% (inactive)"}, {"smiles": "CCc1ccc(OC(C)=O)cc1", "growth inhibition": "6.6% (inactive)"}, {"smiles": "CCN(CC)C(=O)C1CCNCC1", "growth inhibition": "9.85% (inactive)"}, {"smiles": "COc1ccccc1CNCCCCCNCCCCCCCCCCNCCCCCNCc1ccccc1OC", "growth inhibition": "-22% (inactive)"}, {"smiles": "Cc1cccc(C(=O)N(C)C)c1", "growth inhibition": "4% (inactive)"}, {"smiles": "CC(=O)c1cc(C)c(O)c(C)c1", "growth inhibition": "-6.75% (inactive)"}, {"smiles": "Cc1cccc(N2CCN(c3ccc4nonc4c3[N+](=O)[O-])CC2)c1", "growth inhibition": "-13.9% (inactive)"}]}, {"assay": "NCI Yeast Anticancer Drug Screen. Data for the mlh1 rad18 strain (AID 175)", "settings": "S. cerevisiae mlh1 rad18 strain growth inhibition; at 50.0 µM; stronger effect = higher value", "summary_of_the_method": "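In this whole-cell yeast screen, a strain with altered DNA damage repair is challenged with compound, and its growth is measured against matched vehicle-treated controls.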", "values": [{"smiles": "N#Cc1nc(CC(=O)c2ccncc2)c(CC(=O)c2ccncc2)nc1C#N", "growth inhibition": "53.1% (inactive)"}, {"smiles": "COc1cnc(NS(=O)(=O)c2ccc(N)cc2)nc1", "growth inhibition": "-7.2% (inactive)"}, {"smiles": "CC(=O)NNC(=S)N/C=C(\\C#N)C(=O)c1ccc2ccccc2c1", "growth inhibition": "-53% (inactive)"}, {"smiles": "Cc1cc(C)c(C#[N+][O-])c(C)c1C#[N+][O-]", "growth inhibition": "15.4% (inactive)"}, {"smiles": "CN1CCc2[nH]nc(-c3n[nH]c4c3CN(C)CC4)c2C1", "growth inhibition": "13.6% (inactive)"}, {"smiles": "O=c1c(-c2ccccc2)c2oc(c1-c1ccccc1)CS(=O)(=O)CCC2", "growth inhibition": "-2.35% (inactive)"}, {"smiles": "CCOC(=O)C1CSCN1C(C)=O", "note": "(centres undefined)", "growth inhibition": "-21.9% (inactive)"}, {"smiles": "CC(=O)Nc1ccc(/C=C2\\N=C(c3ccccc3)OC2=O)cc1", "growth inhibition": "10.3% (inactive)"}, {"smiles": "O=C1CC2CCCCC2=C1O", "note": "(centres undefined)", "growth inhibition": "13.8% (inactive)"}, {"smiles": "CN1C(=O)OC2C3NC(=O)OC3C(O)C(O)C21", "note": "(centres undefined)", "growth inhibition": "-8.95% (inactive)"}, {"smiles": "CCOC(=O)c1cc(C)nc(Cl)c1[N+](=O)[O-]", "growth inhibition": "6.95% (inactive)"}, {"smiles": "COc1ccc2nc3cc(Cl)ccc3c(NCCC3CCCN4CCCCC34)c2c1", "note": "(centres undefined)", "growth inhibition": "33% (inactive)"}, {"smiles": "CC1(C)OC(=C(C#N)C#N)C(C#N)=C1/C=C/c1ccncc1", "growth inhibition": "-2.45% (inactive)"}, {"smiles": "Cc1ccc([N+](=O)[O-])cc1N=C=O", "growth inhibition": "-56.3% (inactive)"}, {"smiles": "Cc1ccc(S(=O)(=O)NNC(=O)c2cc(C(=O)NNS(=O)(=O)c3ccc(C)cc3)c(C)nc2C)cc1", "growth inhibition": "-7.8% (inactive)"}, {"smiles": "COC(=O)CNC(=O)Nc1cc(N2C(=O)ON3C2C(C)(C)N(O)C3(C)C)ccc1C", "note": "(centres undefined)", "growth inhibition": "-22.6% (inactive)"}, {"smiles": "CCN(CC)CCCCCCCNc1nccc2ccccc12", "growth inhibition": "35.4% (inactive)"}, {"smiles": "CCCc1c(O)c(=O)c2c(OC)cc(OC)c3c4c(OC)cc(OC)c5c(=O)c(O)c(CCC)c(c1c23)c54", "growth inhibition": "89% (active)"}, {"smiles": "O=C(O)CCSC1=NCCN1", "growth inhibition": "-10.6% (inactive)"}, {"smiles": "Cc1ccc(C(=O)C2CC2c2ccccc2)cc1", "note": "(centres undefined)", "growth inhibition": "-7% (inactive)"}, {"smiles": "O=C(O)C1[N-]CCNC1C(=O)O.[O]=[V][OH]", "note": "(centres undefined)", "growth inhibition": "-5.05% (inactive)"}, {"smiles": "C=C(Br)CN(C(C)=O)C1CCCCC1", "growth inhibition": "26.8% (inactive)"}, {"smiles": "CCOC(=O)CCOc1ccccc1", "growth inhibition": "22.8% (inactive)"}, {"smiles": "O=c1ccnc2c1ccc1[nH]cccc12", "growth inhibition": "13.3% (inactive)"}, {"smiles": "Cc1nc(N(CCO)CCO)c2sc(=S)n(-c3ccccc3)c2n1", "growth inhibition": "-45.8% (inactive)"}, {"smiles": "OC1c2ccccc2-c2ccc(N(Cc3ccccc3)Cc3ccccc3)cc21", "note": "(centres undefined)", "growth inhibition": "23.8% (inactive)"}, {"smiles": "CCCCCCCCCCCCC(F)C(=O)OCC1OC(n2cc(C)c(=O)[nH]c2=O)CC1N=[N+]=[N-]", "note": "(centres undefined)", "growth inhibition": "14.8% (inactive)"}, {"smiles": "Cn1c(=O)c2[nH]c(CCNC(=O)c3ccccc3)nc2n(C)c1=O", "growth inhibition": "-9.95% (inactive)"}, {"smiles": "O=S1(=O)c2ccccc2N(O)C2=NCCN21", "growth inhibition": "-33.9% (inactive)"}, {"smiles": "O=C(O)CC(NC(=O)CP(=O)(O)O)C(=O)O", "note": "(centres undefined)", "growth inhibition": "-13.1% (inactive)"}, {"smiles": "COc1cc([N+](=O)[O-])c(OC)cc1N", "growth inhibition": "27.6% (inactive)"}, {"smiles": "C#CC1(NC(=O)c2ccccc2C(=O)Nc2cccc(C(F)(F)F)c2)CCCCC1", "growth inhibition": "-14.2% (inactive)"}, {"smiles": "CC1CCCCN1CCCO", "note": "(centres undefined)", "growth inhibition": "17.4% (inactive)"}, {"smiles": "CCc1ccc(OC(C)=O)cc1", "growth inhibition": "15.6% (inactive)"}, {"smiles": "CCN(CC)C(=O)C1CCNCC1", "growth inhibition": "-7.75% (inactive)"}, {"smiles": "COc1ccccc1CNCCCCCNCCCCCCCCCCNCCCCCNCc1ccccc1OC", "growth inhibition": "-36.5% (inactive)"}, {"smiles": "Cc1cccc(C(=O)N(C)C)c1", "growth inhibition": "3.75% (inactive)"}, {"smiles": "CC(=O)c1cc(C)c(O)c(C)c1", "growth inhibition": "-5.55% (inactive)"}, {"smiles": "Cc1cccc(N2CCN(c3ccc4nonc4c3[N+](=O)[O-])CC2)c1", "growth inhibition": "-15.3% (inactive)"}]}]}
